KB-V1 MDR tox – KB-V1 MDR subline cytotoxicity; KB-V1 MDR cells viability, CellTiter-Glo, 72 h; Potency, µM (series often up to 46.1 µM), most hits filed as cytotoxic; 3.4% of 400,000 active; AID 1347076; also: nearly all actives have a fitted effect of over 60% in size
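Compound-treated KB-V1 multidrug-resistant cells, 72 h, 37 degrees C; viability by CellTiter-Glo. Fitted qHTS curves give the values.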
HT1080 IDH1KD tx – kills HT-1080 cells with IDH1 knockdown; 2% of 360,000 active; Potency, µM (doses to about 46.1 µM), most hits filed as cytotoxic; AID 686971; HT-1080 IDH1 knockdown viability, ATP luminescence, 48 h
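In this qHTS, HT-1080 cells depleted of IDH1 are exposed for 48 h at 37 °C to compound titrations. Toxicity is scored from CellTiter-Glo luminescence, with DMSO as full viability and medium alone as none.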
KB-3-1 cytotox – KB-3-1 parental cell cytotoxicity; KB-3-1 viability, CellTiter-Glo ATP luminescence, 72 h; Potency, µM (series often up to 46.1 µM), hits mostly cytotoxic; 1.4% of 400,000 active; AID 1347075; also: nearly all actives have a fitted effect of over 60% in size
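KB-3-1 cells, DMEM (no phenol red) + 10% FBS; compound by pin transfer, 72 h, 37 °C. Readout: CellTiter-Glo luminescence after 10 min. Data normalized, curve-fitted.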
TDP1 cell CPT – DT40-hTDP1 cell growth loss with CPT | chicken DT40 Tdp1-/-;hTDP1 cells + 20 nM CPT, ATP luminescence, 48 h | Potency, µM (titrated, usually from 46.2 µM), usual class: inhibitors | 12% of 420,000 active | AID 686979; also: nearly all actives have a fitted effect of over 55% in size
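Cell growth measured by CellTiter-Glo luminescence after a minimum 48 h, 37 C compound exposure with 20 nM CPT in Tdp1-knockout DT40 cells stably expressing hTDP1, seeded 400/well; qHTS titration format.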
HT1080NT lethal – kills 2HG-producing HT-1080-NT fibrosarcoma cells; HT-1080-NT fibrosarcoma viability, CellTiter-Glo ATP luminescence, 48 h; Potency, µM (highest dose often 46.1 µM), usual class: cytotoxic; 1.6% of 360,000 active; AID 686970;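 also: NT is the 2HG producing partner of a matched IDH1 knockdown line; nearly all actives have a fitted effect of over 55% in size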
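A 48-hour cytotoxicity screen used HT-1080-NT cells plated 2 hours before compound delivery. ATP-based CellTiter-Glo luminescence measured viability, normalized to DMSO and no-cell controls.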
DT40 TDP1 no CPT – qHTS for Inhibitors of human tyrosyl-DNA phosphodiesterase 1 (TDP1): qHTS in cells in absence of CPT. 15% of 420,000 active. AID 686978, 2013. DT40 Tdp1-/- hTDP1 cells, no CPT, ATP luminescence, 48 h. Potency, µM (titrated, usually from 46.2 µM), actives largely listed as inhibitors; also: nearly all actives have a fitted effect of over 55% in size
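No-CPT arm: Tdp1-/-;hTDP1 DT40 cells (400/well) plus compounds, incubated ≥48 hr at 37 °C. Readout CellTiter-Glo luminescence.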
Of the large screens only hits and unclear results are named; the others gave an inactive call. An excerpt weighted towards active compounds, which were near 19% of everything screened. Calls follow the shape of the dose curve; as a rule, active = well fitted curve in the direction sought with a large enough effect; inconclusive = small, poorly fitted or top-dose-only effect, or another doubt; inactive = no such curve, though single readings can be large; an effect the other way counts as inactive or inconclusive.

COc1ccc(-c2noc(C(C)NC(=O)c3ccco3)n2)cc1OC (stereo not drawn)	none
COc1ccc(NC(=O)C(c2ccccc2)n2c(=O)c(-c3cc4ccccc4[nH]3)nc3ccccc32)cc1 (stereo not drawn)	HT1080 IDH1KD tx inconclusive, TDP1 cell CPT 16.4µM, HT1080NT lethal inconclusive, DT40 TDP1 no CPT 16.4µM
CCc1ccc(NC(=O)c2cc3c([nH]c2=O)CC(C)(C)CC3=O)cc1	none (no result: HT1080 IDH1KD tx, HT1080NT lethal)
Cc1ccc([N+](=O)[O-])cc1S(=O)(=O)Nc1ccc(C(=O)NCC2CCCO2)cc1 (stereo not drawn)	DT40 TDP1 no CPT inconclusive
COc1ccccc1C(=O)Nc1c(-c2ccccc2)nc2ccccn12	TDP1 cell CPT 23µM, DT40 TDP1 no CPT inconclusive
COc1cc2nc(C3CC3)n(NC(=O)c3ccc(F)cc3)c(=O)c2cc1OC	KB-V1 MDR tox inconclusive
COc1cc(Br)cc(Br)c1OCC(=O)N/N=C/c1c(C)n(C)n(-c2ccccc2)c1=O	none
COc1cc(NCCCNC(C)C)c2nccc(C)c2c1	KB-3-1 cytotox inconclusive, TDP1 cell CPT inconclusive, DT40 TDP1 no CPT inconclusive
CC(C)c1ccc(NC(=O)C2CCN(S(=O)(=O)c3ccc4c(c3)C(C)(C)C(=O)N4C)CC2)cc1	TDP1 cell CPT 16.4µM, DT40 TDP1 no CPT inconclusive
Cc1ccc(S(=O)(=O)NCc2ccccc2)cc1C(=O)NCC1CCCO1 (stereo not drawn)	DT40 TDP1 no CPT inconclusive
O=C(O)CCSc1nnc(COc2cccc3ccccc23)n1-c1cccc(Cl)c1	none
Cc1cc2ccccc2n1CCNC(=O)c1ccccc1	TDP1 cell CPT inconclusive, DT40 TDP1 no CPT inconclusive
CCc1nc(SCC(=O)N2CCCC2)c2ccccc2n1	none
C[C@H](CO)N1C[C@H](C)[C@@H](CN(C)S(C)(=O)=O)Oc2ccc(NC(=O)Cn3cnnn3)cc2C1=O	none
c1ccc(CSc2nnc(-c3ccco3)n2Cc2ccco2)cc1	KB-V1 MDR tox 21µM, KB-3-1 cytotox inconclusive, TDP1 cell CPT inconclusive, DT40 TDP1 no CPT 23µM
Cc1cccc(C(=O)NC(=S)NC(C)c2ccccc2)c1 (stereo not drawn)	TDP1 cell CPT inconclusive, DT40 TDP1 no CPT inconclusive
COc1ccc(N2C(=O)/C(=C\c3ccco3)N=C2SCC(=O)NC(C)(C)C)cc1Cl	KB-V1 MDR tox inconclusive, KB-3-1 cytotox inconclusive, TDP1 cell CPT inconclusive, DT40 TDP1 no CPT inconclusive
COC(=O)N/N=C/c1cn(Cc2c(Cl)cccc2Cl)c2ccccc12	KB-V1 MDR tox 16.4µM, DT40 TDP1 no CPT inconclusive
CN1CCN(c2ncc3ncc(=O)n(CCc4ccccc4)c3n2)CC1	none (no result: KB-V1 MDR tox, HT1080 IDH1KD tx, KB-3-1 cytotox, HT1080NT lethal)
COc1cc(C(=O)Nc2scc(-c3ccc(C)cc3)c2C(=O)O)cc(OC)c1OC	none
CCOC(=O)c1[nH]c(=O)[nH]c1CSc1nc(C)cc(C)n1	none
CCCCC(=O)Nc1nnc(-c2ccco2)o1	none
O=C(Cn1c(-c2cccs2)cc2cc(Cl)ccc21)N1CCN(c2ccccc2F)CC1	TDP1 cell CPT inconclusive, DT40 TDP1 no CPT inconclusive (no result: HT1080 IDH1KD tx, HT1080NT lethal)
COCCCn1c(C(=O)N2CC(C)OC(C)C2)cc2c(=O)n3ccccc3nc21 (stereo not drawn)	KB-3-1 cytotox inconclusive
COCCCNC(=S)NC(=O)c1ccc(C)cc1	KB-V1 MDR tox 18µM, DT40 TDP1 no CPT 18µM
COc1ccccc1Cn1c(C2CC(=O)N(c3ccccc3OC)C2)nc2ccccc21 (stereo not drawn)	TDP1 cell CPT inconclusive, DT40 TDP1 no CPT inconclusive (no result: HT1080 IDH1KD tx, HT1080NT lethal)
NS(=O)(=O)c1ccc(CCNC(=O)COC(=O)C2CCC2)cc1	none
COc1ccc(CCNC(=O)c2cc(-c3ccncc3)nc3c(Cl)cccc23)cc1OC	KB-V1 MDR tox 23µM, TDP1 cell CPT 21µM, DT40 TDP1 no CPT 21µM
COc1cccc(Nc2nc(C(N)COCc3ccccc3)cs2)n1 (stereo not drawn)	HT1080 IDH1KD tx inconclusive, TDP1 cell CPT inconclusive, HT1080NT lethal 18.4µM, DT40 TDP1 no CPT inconclusive
CS(=O)(=O)c1ccc(Nc2nc(C(N)COCc3ccccc3)cs2)cc1 (stereo not drawn)	TDP1 cell CPT 21µM, DT40 TDP1 no CPT 21µM
O=C(O)c1cc(O)c2c(c1)[C@H]([C@H]1c3cc(C(=O)O)cc(O)c3C(=O)c3c(O[C@@H]4O[C@H](CO)[C@@H](O)[C@H](O)[C@H]4O)cccc31)c1cccc(O[C@@H]3O[C@H](CO)[C@@H](O)[C@H](O)[C@H]3O)c1C2=O	none (no result: KB-V1 MDR tox, HT1080 IDH1KD tx, KB-3-1 cytotox, HT1080NT lethal)
CC(/C=C/C=C(\C)C(=O)O[C@@H]1O[C@H](CO[C@@H]2O[C@H](CO)[C@@H](O)[C@H](O)[C@H]2O)[C@@H](O)[C@H](O)[C@H]1O)=C\C=C\C=C(C)\C=C\C=C(/C)C(=O)O[C@@H]1O[C@H](CO[C@@H]2O[C@H](CO)[C@@H](O)[C@H](O)[C@H]2O)[C@@H](O)[C@H](O)[C@H]1O	none (no result: KB-V1 MDR tox, HT1080 IDH1KD tx, KB-3-1 cytotox, HT1080NT lethal)
COc1ccc(-c2csc(NC(=O)c3ccccc3NS(=O)(=O)c3ccc(C)cc3)n2)cc1	KB-V1 MDR tox 2.3µM, HT1080 IDH1KD tx inconclusive, KB-3-1 cytotox 2.6µM, TDP1 cell CPT inconclusive, HT1080NT lethal inconclusive, DT40 TDP1 no CPT 15µM
CCCn1nc(C(=O)Nc2ccc3nc(N4CCOCC4)sc3c2)ccc1=O	KB-V1 MDR tox inconclusive, HT1080 IDH1KD tx inconclusive, TDP1 cell CPT 9.2µM, HT1080NT lethal inconclusive, DT40 TDP1 no CPT 10µM
CCC(c1nnnn1C1CCCCC1)N(Cc1ccco1)Cc1cc2ccc(OC)cc2[nH]c1=O (stereo not drawn)	KB-V1 MDR tox inconclusive, HT1080 IDH1KD tx inconclusive, KB-3-1 cytotox inconclusive, TDP1 cell CPT inconclusive, HT1080NT lethal inconclusive, DT40 TDP1 no CPT 16.4µM
CCc1ccc(N(C(C)=O)c2nc(CCl)cs2)cc1	DT40 TDP1 no CPT 10µM
CCOC(=O)c1c(C)[nH]c(CCC(=O)NCc2cccc(C)c2)c1C	TDP1 cell CPT inconclusive, DT40 TDP1 no CPT 16µM (no result: KB-V1 MDR tox, HT1080 IDH1KD tx, KB-3-1 cytotox, HT1080NT lethal)
CC[N+](C)(C)c1ccc(/C=C/c2ccnc3ccccc23)cc1	KB-V1 MDR tox inconclusive, KB-3-1 cytotox inconclusive, TDP1 cell CPT 0.079µM, DT40 TDP1 no CPT 0.11µM (no result: HT1080 IDH1KD tx, HT1080NT lethal)
CCOC(=O)Cc1csc(NC(=O)/C=C/c2ccc(Br)o2)n1	KB-V1 MDR tox 15µM, TDP1 cell CPT inconclusive, DT40 TDP1 no CPT inconclusive
CC1(C)Cc2c(sc(NC(=O)COc3ccc(Cl)cc3)c2C(N)=O)C(C)(C)N1	TDP1 cell CPT inconclusive
O=S(Cc1cc(Oc2ccccc2)nc(-c2ccccc2)n1)c1ccccc1 (stereo not drawn)	DT40 TDP1 no CPT inconclusive
COc1cc2c(cc1OC)C(C)N(CCN1C(=O)c3ccccc3C1=O)CC2 (stereo not drawn)	none
COc1ccc(-c2ccc(CN3C(CC(C)C)C(=O)N(Cc4cn(CC5CCCCC5)nn4)CCS3(=O)=O)cc2)cc1OC (stereo not drawn)	KB-V1 MDR tox inconclusive, HT1080 IDH1KD tx inconclusive, TDP1 cell CPT 23µM, DT40 TDP1 no CPT 21µM
Cc1ccc(Nc2nc(C)cc(C)n2)c(Br)c1	none
Cc1nc(SCC(=O)NC(=O)NCc2ccco2)nc(C)c1C	KB-V1 MDR tox inconclusive
O=C(Nc1ccc(N2CCOCC2)c(Cl)c1)c1cccc(F)c1	DT40 TDP1 no CPT inconclusive
CCOCc1c(C(=O)Nc2ccccc2N2CCN(C)CC2)oc2ccccc12	KB-V1 MDR tox inconclusive, KB-3-1 cytotox inconclusive, TDP1 cell CPT 8.2µM, DT40 TDP1 no CPT 10µM
Nc1[nH]c(C(=O)c2ccccc2)c(-c2c(F)cccc2F)c1C(=O)c1ccc(Cl)c(Cl)c1	HT1080 IDH1KD tx inconclusive, KB-3-1 cytotox inconclusive, TDP1 cell CPT inconclusive, HT1080NT lethal inconclusive, DT40 TDP1 no CPT inconclusive
